# CXXC DNA block: MLL CXXC-DNA interaction inhibition. MLL-CXXC / FITC-HOXA9 DNA fluorescence polarization. Potency, µM (top dose mostly 115 µM), without a hit: at the highest dose activity change, negative = inhibition, usual class: inhibitors. AID 2662. actives 0.037% (n = 290,000); active means well fitted inhibition curve with a large enough effect in the polarisation, with a control signal flat, not every such curve was filed as active; inconclusive means small, poorly fitted or top-dose-only effect, or effect the other way, or a change in a side signal; inactive means no such curve, though single readings can be large or run the other way; the % refers to the polarisation; further: potency means the concentration at half of the fitted maximal effect
#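 Steps: dispense CXXC domain solution (7 uM) → pin compounds or unlabeled HOX-A9 DNA control → 5 min ambient → add FLSN-HOX-A9 solution (50 nM) → spin → 30 min ambient → fluorescence polarization. Tris pH 7.5/NaCl/DTT/BSA buffer.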
# Menin MLL FP FL: menin-MLL binding inhibition, fluorescein peptide. FP activity change, % at 61.4 µM. AID 1766. Fluorescence polarization, fluorescein-MLL peptide displacement from menin. 290,000 tested, under 10 active; active means well fitted curve in the direction sought with a large enough effect in the polarisation, not every such curve was filed as active; inconclusive means small, poorly fitted or top-dose-only effect, or effect the other way, or a change in a side signal; inactive means no such curve, though single readings can be large or run the other way; the % refers to the polarisation; further: % of control where 0% means no effect
# Menin MLL FP TR: displaces Texas Red mutant MLL peptide from human menin | O00255 | Menin + Texas Red MLL mutant peptide, fluorescence polarization | Potency, µM (top dose mostly 61.6 µM), for inactives: at the highest dose FP activity change, negative = inhibition, actives largely listed as inhibitors | actives 0.23% (n = 270,000); active means well fitted inhibition curve with a large enough effect in the polarisation, with a control signal flat, not every such curve was filed as active; inconclusive means small, poorly fitted or top-dose-only effect, or effect the other way, or a change in a side signal; inactive means no such curve, though single readings can be large or run the other way; the % refers to the polarisation; further: potency means the concentration at half of the fitted maximal effect; % of control where 0% means no effect
# IDH1 R132H inh: blocks human mutant IDH1 R132H enzyme; O75874; IDH1-R132H enzyme, NADPH consumption, diaphorase/resazurin fluorescence; Potency, µM (series often up to 76.6 µM), for inactives: top-dose activity change, negative = inhibition, most hits filed as inhibitors; actives 0.093% (n = 390,000); active means well fitted inhibition curve with a large enough effect; inconclusive means small, poorly fitted or top-dose-only effect; inactive means no such curve, though single readings can be large or run the other way; further: potency means the concentration at half of the fitted maximal effect; on the % scale 0 is the no-effect control and ±100 the full control effect; nearly all actives have a fitted effect of over 65% in size
#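 IDH1-R132H (0.5 ug/mL) preincubated 30 min with compound, then NADPH (0.016 mM) and alpha-KG (2 mM) added; 80 min at RT, pH 7.5. Remaining NADPH coupled via diaphorase/resazurin to fluorescence (540/590 nm); concentration-response curves normalized to no-enzyme control.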
# LDHA block: blocks human lactate dehydrogenase A | P00338 | purified LDHA, NADH/diaphorase-resazurin fluorescence; active compounds read low | activity change, % (values are at about 110 or 230 µM) | actives 0.15% (n = 480,000) | AID 1347041; in the data active means activity change below about -30%; inconclusive means mostly about -25% to -30%;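 further: plate controls were DMSO wells for no effect and wells without enzyme for full effect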
#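 Resorufin fluorescence (ex540/em590), read at 0 and 20 min after diaphorase/resazurin addition, reports the NADH left after a 5 min room-temperature reaction of 2 nM human LDH5 with 0.06 mM NADH and 0.2 mM pyruvate.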
# Akt phos inh: Akt phosphorylation inhibition; Neuro2A IGF-stimulated pAkt S473 HTRF, 20 min; active compounds read low; activity change, % for hits at 50 µM; actives 0.32% (n = 360,000); in the data active means activity change below about -80%; inconclusive means mostly about -51% to -80%; further: on the % scale 0 is the no-effect control and ±100 the full control effect
#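 Neuro2A cells (4,500/well, DMEM with 0.5% FBS) were treated with compound at a single 50 µM final concentration, stimulated with 6 nM IGF for 20 min at 37 °C, and lysed. Phospho-Akt Ser473 was read by HTRF as 665/615 ratio ×10^4.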
# Starred values were filed as active, the others as inactive; i = inactive; ? = inconclusive; nt = not tested or not shown; ! = not confirmed by another sample. A selection: hits, their analogues and other compounds. The true share with any hit is near 0.54%.
SMILES,CXXC DNA block,Menin MLL FP FL,Menin MLL FP TR,IDH1 R132H inh,LDHA block,Akt phos inh
COc1ccc(NC(=O)c2cn(C)c3ccccc23)c(OC)c1,nt,nt,nt,nt,8,nt
CCOC(=O)N(c1ccccc1)P1(=S)OCCO1,10%,2,14%,12%,-2,-110%*
COc1ccccc1N1CCN(Cc2ccc(Cl)cc2Cl)CC1,3%,0,-22%,2%,-16,i
CCN(CC)P(=O)(NC(=O)C(Cl)(Cl)Cl)N(CC)CC.[Cl-].[Cl-].[Cl-].[Nd+3],21%,2,5%,2%,-49*,i
O=c1c2ccccc2[se]c2ccccc12,nt,nt,nt,nt,-4,nt
C[N+](C)(C)CC1CCCCC1=O (stereo not given),nt,nt,nt,nt,-9,nt
COC(=O)[C@@H]1C[C@H]1[C@@H](NP(=O)(c1ccccc1)c1ccccc1)c1ccccc1,5%,1,0.14µM*!,-1%,4,i
O=C(COc1ccc(Br)cc1)N1CCN(Cc2ccncc2)CC1,-17%,0,8%,8%,-39*,i
C=CCNC(=O)c1c(N)n(Cc2ccco2)c2nc3ccccc3nc12,7%,?,39%,-2%,-1,-99%*
CCOc1ccc(N2C(=O)/C(=C/c3ccco3)C(=O)NC2=S)cc1,?,?,28%,-10%,-37*,i
CCC(=NCCN1CCOCC1)c1c(O)n(-c2ccccc2C)c(=O)[nH]c1=O,-1%,-1,0%,1%,0,-122%*
CCOc1ccc(N2C(=O)NC(=O)/C(=C\c3ccccc3[N+](=O)[O-])C2=O)cc1,9%,5,nt,2%,-53*,i
O=C(CSC1c2ccccc2Sc2ccccc21)Nc1ccc(C(=O)O)cc1,nt,nt,nt,nt,-3,nt
COc1ccccc1CN1CCN(Cc2ccc(Cl)cc2)CC1,-3%,-2,-9%,-3%,-34*,i
CCNCCc1ccccc1,nt,nt,nt,nt,8,nt
C=CCNC(=O)CSC(c1ccc(F)cc1)c1ccc(F)cc1,nt,nt,nt,nt,5,nt
FC(F)CN1CCNCC1,nt,nt,nt,nt,-14,nt
O=C(O)c1cccc2c1NC(c1cccc([N+](=O)[O-])c1)C1CC(Sc3ccccc3[N+](=O)[O-])C(Cl)C21 (stereo not given),-17%,?,?,29µM*,3,i
COc1ccc(CNCCc2c(C)[nH]c3ccc(OC(F)(F)F)cc23)c(OC)c1,9%,-18,28µM*,-3%,-11,i
CCOc1ccccc1N1C(=O)NC(=O)/C(=C/c2ccc3c4c(cccc24)CC3)C1=O,?,8,?,2%,-72*,i
O=C1NC(=O)N(Cc2cccs2)C(=O)/C1=C/c1ccc(N2CCOCC2)cc1,-9%,?,0%,-2%,-46*,i
[O]=[Sb]([OH])([OH])[c]1ccccc1,nt,nt,nt,nt,-38*,nt
Cc1ccc(-n2nc(C)c3c2NC(=O)CSC3c2ccsc2)cc1 (stereo not given),nt,nt,nt,nt,6,nt
CN(CCOc1ccc(C=C2C(=O)NC(=O)NC2=O)cc1)c1ccccn1,-3%,0,7%,8%,-32*,i
Cn1c(=O)c2[nH]c(N3CCNCC3)nc2n(C)c1=O,nt,nt,nt,nt,1,nt
SMILES,CXXC DNA block,Menin MLL FP FL,Menin MLL FP TR,IDH1 R132H inh,LDHA block,Akt phos inh
Cc1ccc(CN2CCN(Cc3ccccc3F)CC2)cc1,4%,0,?,-8%,-35*,i
COc1ccc(CN2CCN(Cc3ccccc3OC)CC2)cc1,-16%,-7,-26%,-4%,-37*,i
CC12CCC(O)CC1CCC1[C@@H]2CC(O)C2(C)C(C3=CC(=O)OC3)CCC12O (stereo not given in full),nt,nt,nt,nt,2,nt
COC(=O)[C@H]1C[C@@H]1[C@H](NP(=O)(c1ccccc1)c1ccccc1)c1ccccc1,5%,0,0%,12%,-1,i
COc1ccc2[nH]c(C)c(CCNCc3ccccc3F)c2c1,nt,nt,nt,nt,8,nt
CCN1C(=O)NC(=O)/C(=C\c2ccc(N3CCOCC3)cc2OC)C1=O,-6%,-1,12%,nt,nt,nt
CCN1CCN(Cc2nc3ccc([N+](=O)[O-])cc3c(=O)n2-c2ccccc2F)CC1,?,-11,10µM*,-10%,-2,i
COc1cccc(-n2c(CN3CCOCC3)nc3ccc([N+](=O)[O-])cc3c2=O)c1,9%,5,-5%,1%,-4,i
CC1=NN(c2ccccc2)C(=O)C1/C=C1/C(=O)NC(=O)N(c2cccc(C)c2)C1=O (stereo not given),4%,10,25%,nt,nt,nt
COC1CC(O[C@H]2/C(C)=C/CC3CC(C[C@]4(CCC(C)C(C5CCCCC5)O4)O3)OC(=O)[C@H]3C=C(C)/C(=N/O)C4OC/C(=C\C=C\[C@@H]2C)[C@@]43O)OC(C)C1O (stereo not given in full),9%,-2,22µM*,nt,nt,nt
Cc1ccc(CN2CCN(Cc3ccc(F)cc3)CC2)cc1,nt,nt,nt,nt,9,nt
CC(C)(c1ccccc1)c1ccc(O)c(C(C)(C)c2ccccc2)c1,nt,nt,nt,nt,17,nt
O=C(Cc1ccccc1)OCc1ccccc1,nt,nt,nt,1%,-3,nt
COC(=O)N(c1ccccc1)P1(=S)OCCO1,-2%,-1,-4%,6%,-2,i
N.N.N.N.N.N.N.N.N.N.N.N.N.N.O.O.[Cl-].[Cl-].[Cl-].[Cl-].[Cl-].[Cl-].[Ru].[Ru].[Ru],?,?,25µM*,nt,nt,nt
CC(=NCCN1CCOCC1)c1c(O)n(-c2ccccc2C)c(=O)[nH]c1=O,1%,-1,15%,8%,3,i
O=C1NC(=S)NC(=O)C1=Cc1ccc(OCc2ccccc2)cc1,nt,nt,nt,0%,?,i
COc1ccc(CCN(C)Cc2cc(C(C)(C)C)c(O)c(C(C)(C)C)c2)cc1OC,nt,nt,nt,nt,0,nt
Cc1cccc(N2C(=O)NC(=O)/C(=C\c3ccc4c(c3)CCCN4Cc3ccccc3)C2=O)c1,6%,?,-13%,52µM*,-4,i

# Screening results deposited in PubChem BioAssay by National Center for Advancing Translational Sciences (NCATS).
